Measured values from PubChem BioAssay (NCATS).
Inconclusive results are not listed. Values without a mark were called inactive. The source made the active and inactive calls. Unless noted, calls come from the whole dose curve; as a rule, active = well fitted inhibition curve with a large enough effect; inconclusive = small, poorly fitted or top-dose-only effect; inactive = no such curve, though single readings can be large or run the other way.

Molecular target: Atrial natriuretic peptide receptor 2 (Homo sapiens) (UniProt P20594)
Test: Natriuretic polypeptide receptor (hNpr2) antagonism - Pilot subtype selectivity assay (AID 1347050; calls by dose curve; note: potency is the fitted concentration of half-maximal effect; for activity change, negative = inhibition: % is set by controls: 0 for no effect and ±100 for the full control effect)
Conditions: NPR2-expressing cells, cGMP antagonist-mode read-out; series mostly up to 38.3 µM; activity change, negative = inhibition: at the top concentration
Method in brief: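 Luminescence from a genetically encoded cGMP luciferase biosensor in hNpr2-expressing HEK293 cells is read before and 20 min after adding 1 nM hNppC. Test compounds, in interplate 1:5 titrations, are added 30-50 min ahead of the agonist.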

Sequence of Atrial natriuretic peptide receptor 2 (Homo sapiens) (P20594 whole entry, looked up): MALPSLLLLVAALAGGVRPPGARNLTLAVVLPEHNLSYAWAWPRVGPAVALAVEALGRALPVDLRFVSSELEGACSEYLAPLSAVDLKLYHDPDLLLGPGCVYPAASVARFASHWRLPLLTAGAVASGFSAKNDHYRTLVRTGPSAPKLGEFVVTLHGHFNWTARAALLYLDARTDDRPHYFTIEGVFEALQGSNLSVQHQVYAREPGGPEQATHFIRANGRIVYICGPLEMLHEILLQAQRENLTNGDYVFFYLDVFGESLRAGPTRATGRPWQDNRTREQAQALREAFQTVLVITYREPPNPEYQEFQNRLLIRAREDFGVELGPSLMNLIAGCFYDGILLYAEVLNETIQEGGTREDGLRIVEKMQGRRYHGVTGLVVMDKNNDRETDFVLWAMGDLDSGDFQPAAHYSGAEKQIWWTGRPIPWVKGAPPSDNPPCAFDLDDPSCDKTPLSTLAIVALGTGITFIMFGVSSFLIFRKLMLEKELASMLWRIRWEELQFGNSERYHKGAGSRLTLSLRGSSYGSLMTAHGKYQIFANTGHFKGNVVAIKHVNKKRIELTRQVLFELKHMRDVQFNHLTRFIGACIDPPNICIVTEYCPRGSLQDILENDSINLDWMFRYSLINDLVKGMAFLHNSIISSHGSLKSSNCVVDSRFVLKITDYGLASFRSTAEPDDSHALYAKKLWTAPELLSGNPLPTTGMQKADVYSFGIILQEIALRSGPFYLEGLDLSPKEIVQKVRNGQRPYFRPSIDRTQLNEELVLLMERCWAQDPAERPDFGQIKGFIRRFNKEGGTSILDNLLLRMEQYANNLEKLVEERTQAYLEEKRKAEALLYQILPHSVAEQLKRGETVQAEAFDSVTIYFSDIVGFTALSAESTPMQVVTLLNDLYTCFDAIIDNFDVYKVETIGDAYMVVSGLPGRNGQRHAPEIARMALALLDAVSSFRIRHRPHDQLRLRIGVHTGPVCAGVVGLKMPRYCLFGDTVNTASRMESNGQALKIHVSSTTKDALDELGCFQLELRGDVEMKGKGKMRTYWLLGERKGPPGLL

SMILES	activity change, negative = inhibition	Potency
COCCOC(=O)C1=C(C)NC(C)=C(C(=O)OC/C=C/c2ccccc2)C1c1cccc([N+](=O)[O-])c1 (stereo unspecified)	-0.101%	
COC(=O)C1=C(C)NC(C)=C(C(=O)OC)C1c1ccccc1[N+](=O)[O-]		13.1 µM (active)
CCN(CC)CCCC(C)Nc1c2ccc(Cl)cc2nc2ccc(OC)cc12 (stereo unspecified)	8.86%	
OCCN1CCN(CCCN2c3ccccc3Sc3ccc(Cl)cc32)CC1		16.5 µM (active)
CN(C)CCCN1c2ccccc2Sc2ccc(Cl)cc21		14.7 µM (active)
Cc1cc(N)c2ccccc2[n+]1CCCCCCCCCC[n+]1c(C)cc(N)c2ccccc21	-1.73%	

System: not listed separately
Test: NS1 protein of Zika virus - qHTS assay to identify small molecule inhibitors in human HEK 293 cells (AID 1347053); note: nearly all actives have a fitted effect of over 55% in size; note: potency is the fitted concentration of half-maximal effect;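 for activity change, negative = inhibition: plate controls were infected untreated cells for no effect and uninfected cells for full effect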
Conditions: HEK293 ZIKV MR766 infection, NS1 TR-FRET, 24 h; series mostly up to 46.1 µM; activity change, negative = inhibition: at the top concentration
Method in brief: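 Read-out is a two-antibody TR-FRET for ZIKV NS1, normalized between uninfected cells and infected cells. Compound added 1 h before MR766 infection at MOI 0.5; human HEK 293 cells incubated 24 h, 37 C.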

SMILES	Potency	activity change, negative = inhibition
CC(CN(C)C)CN1c2ccccc2CCc2ccccc21 (stereo unspecified)	inactive	
NC1[C@H]2CN(c3nc4c(cc3F)c(=O)c(C(=O)O)cn4-c3ccc(F)cc3F)C[C@@H]12 (stereo partly specified)	inactive	
O=C1OC(OC(=O)c2cccnc2Nc2cccc(C(F)(F)F)c2)c2ccccc21 (stereo unspecified)		-12.6%
CCCCc1ncc(/C=C(\Cc2cccs2)C(=O)O)n1Cc1ccc(C(=O)O)cc1	inactive	
O=C(O)CN1C(=O)c2cccc3cccc(c23)C1=O		-1.07%
COC(=O)C1=C(C)NC(C)=C(C(=O)OC)C1c1ccccc1[N+](=O)[O-]		3.72%
CSc1ccc2c(c1)N(CCC1CCCCN1C)c1ccccc1S2 (stereo unspecified)		-6.48%
CCN(CC)CCCC(C)Nc1c2ccc(Cl)cc2nc2ccc(OC)cc12 (stereo unspecified)		-9.57%
O=C(CCCN1CCN(c2ccccn2)CC1)c1ccc(F)cc1		0.612%
Cc1cc(C(C#N)c2ccc(Cl)cc2)c(Cl)cc1NC(=O)c1cc(I)cc(I)c1O (stereo unspecified)		28.9%
C=Cc1c(C)c2cc3[nH]c(cc4nc(cc5nc(cc1[nH]2)C(C)=C5CCC(=O)O)C(CCC(=O)O)=C4C)c(C)c3C=C	inactive	
Cc1ccc2nc(N)[nH]c(=O)c2c1Sc1ccncc1		7.73%
C[C@H](NC(CCc1ccccc1)C(=O)O)C(=O)N1CCC[C@H]1C(=O)O (stereo partly specified)	inactive	
CN(C)CCC=C1c2ccccc2CCc2ccccc21	inactive	
O=C1NC(=O)[C@@]2(CCOc3ccc(F)cc32)N1	inactive	
CNCCC(Oc1ccc(C(F)(F)F)cc1)c1ccccc1 (stereo unspecified)	inactive	

SMILES	Potency	activity change, negative = inhibition
CN1CCC[C@@H]1Cc1c[nH]c2ccc(CCS(=O)(=O)c3ccccc3)cc12	inactive	
CN(C)CCCN1c2ccccc2Sc2ccc(Cl)cc21	7.08 µM (active)	
CC(C)c1c(C(=O)Nc2ccccc2)c(-c2ccccc2)c(-c2ccc(F)cc2)n1CC[C@@H](O)C[C@@H](O)CC(=O)O	inactive	
O=Cc1ccccc1C=O		-13.4%
CCCCOC(=O)c1ccc(O)cc1		3.17%
CN(C)CC[C@@H](c1ccc(Cl)cc1)c1ccccn1	inactive	
CC(=O)c1ccc2c(c1)N(CCCN(C)C)c1ccccc1S2	inactive	
O=C1Nc2ccc(Cl)cc2[C@@](C#CC2CC2)(C(F)(F)F)O1		25.6%
CNCCCC1c2ccccc2C=Cc2ccccc21	inactive	
Cc1c(O)cccc1C(=O)N[C@@H](CSc1ccccc1)[C@H](O)CN1C[C@H]2CCCC[C@H]2C[C@H]1C(=O)NC(C)(C)C		2.88%
C[C@H]1O[C@@H](n2cc(F)c(=O)[nH]c2=O)[C@H](O)[C@@H]1O	inactive	
Oc1ccc(C(O)CNCCCCCCNCC(O)c2ccc(O)c(O)c2)cc1O (stereo unspecified)		-8.32%
COc1cc(C)c(Cc2cnc(N)nc2N)cc1OC		0.306%
CCCCN(CCCC)CC(O)c1cc(Cl)cc2c1-c1ccc(Cl)cc1/C2=C/c1ccc(Cl)cc1 (stereo unspecified)	inactive	
CC(C)(C(=O)O)c1ccc(C(O)CCCN2CCC(C(O)(c3ccccc3)c3ccccc3)CC2)cc1 (stereo unspecified)	inactive	

Molecular target: T1, Tyrosine-protein phosphatase non-receptor type substrate 1 (Homo sapiens) + Leukocyte surface antigen CD47 (Homo sapiens) (UniProt P78324+Q08722)
Test: CD47-SIRPalpha protein protein interaction - LANCE assay qHTS validation (AID 1347057; active = well fitted curve in the direction sought with a large enough effect in the signal ratio, with a control signal flat, not every such curve was filed as active; the % refers to the signal ratio; note: 0% is about no effect)
Conditions: Recombinant CD47-His / biotin-SIRPalpha, TR-FRET ratio; series mostly up to 38.3 µM; activity change, negative = inhibition: at the top concentration
Method in brief: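 Inhibition of soluble CD47/SIRPalpha ectodomain association by titrated compounds, measured as 665/615 nm time-resolved FRET ratio after sequential 30 min room-temperature incubations.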

T1 sequence (P78324 whole entry, looked up): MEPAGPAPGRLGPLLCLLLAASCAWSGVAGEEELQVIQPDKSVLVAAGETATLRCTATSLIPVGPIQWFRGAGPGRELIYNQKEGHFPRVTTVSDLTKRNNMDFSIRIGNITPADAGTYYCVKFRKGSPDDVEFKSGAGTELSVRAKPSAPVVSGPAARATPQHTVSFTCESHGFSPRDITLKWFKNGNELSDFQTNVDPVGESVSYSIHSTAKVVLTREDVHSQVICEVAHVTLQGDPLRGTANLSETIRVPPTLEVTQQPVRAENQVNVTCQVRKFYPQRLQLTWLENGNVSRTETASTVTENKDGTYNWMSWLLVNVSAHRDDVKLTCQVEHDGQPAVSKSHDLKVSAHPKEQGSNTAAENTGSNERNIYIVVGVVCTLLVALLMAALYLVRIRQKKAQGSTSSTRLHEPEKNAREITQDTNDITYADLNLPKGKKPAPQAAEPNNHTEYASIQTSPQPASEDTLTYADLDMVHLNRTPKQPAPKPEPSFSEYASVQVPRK
T1 sequence (Q08722 whole entry, looked up): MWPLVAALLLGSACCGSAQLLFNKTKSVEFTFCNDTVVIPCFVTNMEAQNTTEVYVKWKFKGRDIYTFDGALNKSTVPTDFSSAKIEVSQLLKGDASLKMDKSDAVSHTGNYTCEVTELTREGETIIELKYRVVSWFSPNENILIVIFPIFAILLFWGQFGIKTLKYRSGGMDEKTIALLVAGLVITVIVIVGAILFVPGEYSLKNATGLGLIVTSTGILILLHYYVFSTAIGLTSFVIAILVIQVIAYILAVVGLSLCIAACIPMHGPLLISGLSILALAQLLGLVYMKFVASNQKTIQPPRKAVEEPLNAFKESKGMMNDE

SMILES	activity change, negative = inhibition
CC(CN(C)C)CN1c2ccccc2CCc2ccccc21 (stereo unspecified)	1.01%
CSc1ccc2c(c1)N(CCC1CCCCN1C)c1ccccc1S2 (stereo unspecified)	-2.67%
C=Cc1c(C)c2cc3[nH]c(cc4nc(cc5nc(cc1[nH]2)C(C)=C5CCC(=O)O)C(CCC(=O)O)=C4C)c(C)c3C=C	3.95%
CC(=O)c1ccc2c(c1)N(CCCN(C)C)c1ccccc1S2	1.01%
Cc1c(O)cccc1C(=O)N[C@@H](CSc1ccccc1)[C@H](O)CN1C[C@H]2CCCC[C@H]2C[C@H]1C(=O)NC(C)(C)C	-0.211%

Molecular target: T1, Tyrosine-protein phosphatase non-receptor type substrate 1 (Homo sapiens) + Leukocyte surface antigen CD47 (Homo sapiens)
Test: CD47-SIRPalpha protein protein interaction - HTRF assay qHTS validation (AID 1347058; active = well fitted curve in the direction sought with a large enough effect in the signal ratio, not every such curve was filed as active; the % refers to the signal ratio; note: 0% is about no effect)
Conditions: TR-FRET HTRF CD47-His / biotin-SIRPalpha binding, ratio 665/615; series mostly up to 38.3 µM; activity change, negative = inhibition: at the top concentration
Method in brief: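 Soluble extracellular domains (6His-CD47, Avi-tag-biotinylated SIRPalpha) in PBS pH 7.4 with 0.05% IGEPAL CA-630. Compounds were preincubated 30 min at RT with CD47 and anti-His-Eu, then SIRPalpha and SAV-XL665 were added. TR-FRET 665/615 ratio.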

SMILES	activity change, negative = inhibition
CC(CN(C)C)CN1c2ccccc2CCc2ccccc21 (stereo unspecified)	-1.52%
CSc1ccc2c(c1)N(CCC1CCCCN1C)c1ccccc1S2 (stereo unspecified)	-7.37%
C[C@H](NC(CCc1ccccc1)C(=O)O)C(=O)N1CCC[C@H]1C(=O)O (stereo partly specified)	1.13%
CN(C)CCC=C1c2ccccc2CCc2ccccc21	-2.05%
O=C1NC(=O)[C@@]2(CCOc3ccc(F)cc32)N1	3%
CN1CCC[C@@H]1Cc1c[nH]c2ccc(CCS(=O)(=O)c3ccccc3)cc12	-2.13%
CC(C)c1c(C(=O)Nc2ccccc2)c(-c2ccccc2)c(-c2ccc(F)cc2)n1CC[C@@H](O)C[C@@H](O)CC(=O)O	2.32%
Cc1c(O)cccc1C(=O)N[C@@H](CSc1ccccc1)[C@H](O)CN1C[C@H]2CCCC[C@H]2C[C@H]1C(=O)NC(C)(C)C	-3.76%
C[C@H]1O[C@@H](n2cc(F)c(=O)[nH]c2=O)[C@H](O)[C@@H]1O	-0.0087%
